A short description of test [1]: Human pregnane X receptor (PXR) small molecule agonists, qHTS cell viability counter screen (AID 1346977). Also: nearly all actives have a fitted effect of over 50% in size. Also: potency is read from the fitted curve at half-maximal effect. In outline: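 Same-well viability read: CellTiter-Fluor added after 23 hr compound exposure, fluorescence measured 1 hr later. Cells were PXR-Luc HepG2 seeded at 2,000/well in 5% charcoal-stripped FBS medium, rested 5 hr before dosing at 37 C.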
(In general: In qHTS, concentration-response curves come from the screen itself.)

Test [2] in a line: Caspase-3/7 induction in HepG2 cells by small molecules, qHTS assay (AID 1346978). Also: nearly all actives have a fitted effect of over 15% in size. Also: potency is read from the fitted curve at half-maximal effect. In outline:
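Wild-type HepG2 cells (2,000/well) were settled 5 h at 37 C, 5% CO2, then exposed to compounds in DMSO for 17 h. Caspase-3/7 activity was read by luminescence 30 min after adding Caspase-Glo 3/7 reagent at room temperature.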

Test [3] in a line: Caspase-3/7 induction in CHO-K1 cells by small molecules, qHTS cell viability counter screen (AID 1346979). Also: nearly all actives have a fitted effect of over 35% in size. Also: potency is read from the fitted curve at half-maximal effect. In outline:
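Cytotoxicity counter screen: CellTiter-Fluor added to compound-treated wild-type CHO-K1 cells at 16 h (37C, 5% CO2), fluorescence measured 1 h later; same wells as caspase-3/7 measurement.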

The nature of test [4]: Caspase-3/7 induction in CHO-K1 cells by small molecules, qHTS assay (AID 1346980). Also: nearly all actives have a fitted effect of over 15% in size. Also: potency is read from the fitted curve at half-maximal effect. In a few lines:
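Wild-type cells were seeded at 1,500 per well and settled 5 hr at 37 C, 5% CO2, then exposed to DMSO-dissolved compounds for 17 hr. Caspase-Glo 3/7 reagent was added, and luminescence was read after 30min at room temperature.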

Test [5] in a line: Caspase-3/7 induction in HepG2 cells by small molecules, qHTS cell viability counter screen (AID 1346981). Also: nearly all actives have a fitted effect of over 30% in size. Also: potency is read from the fitted curve at half-maximal effect. In a few lines: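 Wild-type HepG2 cells, 2,000/well, settled 5 hr at 37 C, 5% CO2 before compound addition. Viability read by CellTiter-Fluor fluorescence, reagent added after 16 hr compound exposure, then 1 hr at 37C, in the same wells as the caspase read.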
Test [6] has as its target Nuclear receptor subfamily 1 group I member 2 (Homo sapiens) (UniProt O75469). The test is described as follows: Human pregnane X receptor (PXR) small molecule agonists, qHTS assay (AID 1346982). Also: nearly all actives have a fitted effect of over 35% in size. Also: potency is read from the fitted curve at half-maximal effect. In a few lines: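 PXR-Luc HepG2 reporter cells (CYP3A4-driven luciferase) in 5% charcoal-stripped FBS medium, plated 5 h before compound addition, then treated 24 h at 37C. Luciferase read by ONE-Glo luminescence after 30 min at room temperature.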

The target in test [7] is Acetylcholinesterase (Homo sapiens) (UniProt P22303). The test is described as follows: Acetylcholinesterase (AChE) small molecule antagonists: colormetric cell-based qHTS assay (AID 1347395; calls by dose curve; also: nearly all actives have a fitted effect of over 30% in size). In outline:
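Colorimetric readout: DTNB quantifies thiocholine from acetylthiocholine hydrolysed by endogenous AChE of SH-SY5Y cells (2,000/well, plated overnight). Compound pretreatment 30 min, substrate incubation 90 min, both 37 C.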

For test [8] the target is unchanged. The test is described as follows: Acetylcholinesterase (AChE) small molecule antagonists: enzyme-based qHTS assay (AID 1347397; calls by dose curve; also: nearly all actives have a fitted effect of over 55% in size; also: potency is read from the fitted curve at half-maximal effect). The following applies: Potency: AChE enzyme activity inhibition. In a few lines:
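Human recombinant acetylcholinesterase; substrate acetylthiocholine; thiocholine quantified with DTNB (colorimetric). Compound preincubation 30 min RT; reaction 10 min RT.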

For test [9] the target is unchanged. The test is described as follows: Acetylcholinesterase (AChE) small molecule antagonists: fluorescence cell-based qHTS assay (AID 1347398; calls by dose curve; also: nearly all actives have a fitted effect of over 50% in size; also: potency is read from the fitted curve at half-maximal effect). The following applies: Potency: AChE activity. In a few lines:
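Thiocholine generated from acetylthiocholine by SH-SY5Y cell AChE is detected with Thiolite Green (Ex/Em 490/520 nm) after 40 min at room temperature, following 30 min compound pretreatment at 37 C.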

Test [10] has the same target. The test is described as follows: Acetylcholinesterase (AChE) small molecule antagonists: enzyme-based qHTS assay with human liver microsomes (AID 1347399; calls by dose curve; also: nearly all actives have a fitted effect of over 60% in size). The following applies: Potency: qHTS inhibition. In a few lines:
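Recombinant human AChE (50 mU/mL in the enzyme mix) and human liver microsomes (0.25 mg/mL final) were preincubated with compound and NADPH (0.25 mg/mL final) for 30 min at 37 C. Acetylthiocholine/DTNB was then added; thiocholine was read colorimetrically after 10 min at room temperature.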

Test [11] deals with Cytochrome P450 2D6 (Homo sapiens) (UniProt P10635). Nature of the test: Cytochrome P450 Family 2 Subfamily D Member 6 (CYP2D6) small molecule antagonists: luciferase reporter qHTS assay (AID 1671196). Also: nearly all actives have a fitted effect of over 50% in size. Also: potency is read from the fitted curve at half-maximal effect. In outline: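 Cell-free P450-Glo system: CYP2D6 with proluciferin substrate was pre-incubated with compound for 10 min, then reacted with NADPH regeneration for 1 h at room temperature. Luciferin product was detected after 20 min, and data were reported as relative luminescence units.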
Cytochrome P450 2D6 (Homo sapiens), sequence (P10635 whole entry, looked up): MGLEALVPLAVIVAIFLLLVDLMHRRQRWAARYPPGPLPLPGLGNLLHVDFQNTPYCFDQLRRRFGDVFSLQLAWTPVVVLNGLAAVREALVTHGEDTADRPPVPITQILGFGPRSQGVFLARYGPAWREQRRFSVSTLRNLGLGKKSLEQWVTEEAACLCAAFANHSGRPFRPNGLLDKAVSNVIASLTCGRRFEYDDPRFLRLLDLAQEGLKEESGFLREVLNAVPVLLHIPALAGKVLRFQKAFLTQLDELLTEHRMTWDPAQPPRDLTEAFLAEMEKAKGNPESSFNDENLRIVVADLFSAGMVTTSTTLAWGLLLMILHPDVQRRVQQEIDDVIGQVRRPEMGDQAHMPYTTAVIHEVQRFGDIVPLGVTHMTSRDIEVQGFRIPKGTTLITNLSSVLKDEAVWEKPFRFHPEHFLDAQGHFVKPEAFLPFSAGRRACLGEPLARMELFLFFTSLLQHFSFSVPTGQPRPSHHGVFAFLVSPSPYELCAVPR

For test [12], the target named is Cytochrome P450 2C19 (Homo sapiens) (UniProt P33261). The test is described as follows: Cytochrome P450 Family 2 Subfamily C Member 19 (CYP2C19) small molecule antagonists: luciferase reporter qHTS assay (AID 1671197). Also: nearly all actives have a fitted effect of over 65% in size. Also: potency is read from the fitted curve at half-maximal effect. In outline: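 Inhibition of CYP2C19 was scored from loss of luminescence in a P450-Glo proluciferin substrate assay, NADPH-started and run 1 h at 37C, with ketoconazole as positive control.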
Cytochrome P450 2C19 (Homo sapiens), sequence (P33261 whole entry, looked up): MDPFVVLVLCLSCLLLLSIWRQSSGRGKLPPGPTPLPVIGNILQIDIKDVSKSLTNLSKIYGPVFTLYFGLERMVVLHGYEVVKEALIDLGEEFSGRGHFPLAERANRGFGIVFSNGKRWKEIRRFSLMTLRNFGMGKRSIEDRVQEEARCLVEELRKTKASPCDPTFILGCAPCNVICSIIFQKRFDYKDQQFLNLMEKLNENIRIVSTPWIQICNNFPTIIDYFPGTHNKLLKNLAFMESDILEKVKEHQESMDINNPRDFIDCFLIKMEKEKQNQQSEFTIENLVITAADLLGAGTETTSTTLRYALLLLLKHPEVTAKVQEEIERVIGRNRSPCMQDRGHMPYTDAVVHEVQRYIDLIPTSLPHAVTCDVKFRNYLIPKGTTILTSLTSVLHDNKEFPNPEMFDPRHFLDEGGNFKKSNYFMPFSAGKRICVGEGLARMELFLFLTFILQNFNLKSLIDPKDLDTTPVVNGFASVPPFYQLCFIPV
On the technique in general: Reporter assays use an easily measured gene product as a stand-in for the process of interest.

For test [13], the target named is Cytochrome P450 2C9 (Homo sapiens) (UniProt P11712). The test is described as follows: Cytochrome P450 Family 2 Subfamily C Member 9 (CYP2C9) small molecule antagonists: luciferase reporter qHTS assay (AID 1671198). Also: nearly all actives have a fitted effect of over 50% in size. Also: potency is read from the fitted curve at half-maximal effect. In outline:
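CYP2C9 activity was measured with a P450-Glo proluciferin substrate. Enzyme–substrate mix was held with compound for 10 min at room temperature, then NADPH regeneration solution was added for 1 h at 37C. Luciferin product was read as luminescence.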

In test [14] the target is Cytochrome P450 1A2 (Homo sapiens) (UniProt P05177). The test is described as follows: Cytochrome P450 Family 1 Subfamily A Member 2 (CYP1A2) small molecule antagonists: luciferase reporter qHTS assay (AID 1671199). Also: nearly all actives have a fitted effect of over 50% in size. Also: potency is read from the fitted curve at half-maximal effect. In a few lines:
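P450-Glo CYP1A2 enzyme–proluciferin substrate mix with compound 10 min at room temperature, then NADPH regeneration 1 h at room temperature. Luciferin detection reagent added, luminescence read after 20 min; furafylline positive control.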

The target of test [15] is Voltage-gated inwardly rectifying potassium channel KCNH2 (Homo sapiens) (UniProt Q12809). Nature of the test: Human Ether-a-go-go-Related Gene (hERG) channel small molecule antagonists: fluorescence cell-based qHTS assay (AID 1671200). Also: nearly all actives have a fitted effect of over 50% in size. Also: potency is read from the fitted curve at half-maximal effect. In a few lines: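 Thallium flux as potassium surrogate: FluxOR II dye loaded 1 h at room temperature into hERG-expressing U2OS cells, then stimulus buffer added after 10 min. Kinetic 480 nm excitation/540 nm emission read, 2 min.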
Voltage-gated inwardly rectifying potassium channel KCNH2 (Homo sapiens), sequence (Q12809 whole entry, looked up): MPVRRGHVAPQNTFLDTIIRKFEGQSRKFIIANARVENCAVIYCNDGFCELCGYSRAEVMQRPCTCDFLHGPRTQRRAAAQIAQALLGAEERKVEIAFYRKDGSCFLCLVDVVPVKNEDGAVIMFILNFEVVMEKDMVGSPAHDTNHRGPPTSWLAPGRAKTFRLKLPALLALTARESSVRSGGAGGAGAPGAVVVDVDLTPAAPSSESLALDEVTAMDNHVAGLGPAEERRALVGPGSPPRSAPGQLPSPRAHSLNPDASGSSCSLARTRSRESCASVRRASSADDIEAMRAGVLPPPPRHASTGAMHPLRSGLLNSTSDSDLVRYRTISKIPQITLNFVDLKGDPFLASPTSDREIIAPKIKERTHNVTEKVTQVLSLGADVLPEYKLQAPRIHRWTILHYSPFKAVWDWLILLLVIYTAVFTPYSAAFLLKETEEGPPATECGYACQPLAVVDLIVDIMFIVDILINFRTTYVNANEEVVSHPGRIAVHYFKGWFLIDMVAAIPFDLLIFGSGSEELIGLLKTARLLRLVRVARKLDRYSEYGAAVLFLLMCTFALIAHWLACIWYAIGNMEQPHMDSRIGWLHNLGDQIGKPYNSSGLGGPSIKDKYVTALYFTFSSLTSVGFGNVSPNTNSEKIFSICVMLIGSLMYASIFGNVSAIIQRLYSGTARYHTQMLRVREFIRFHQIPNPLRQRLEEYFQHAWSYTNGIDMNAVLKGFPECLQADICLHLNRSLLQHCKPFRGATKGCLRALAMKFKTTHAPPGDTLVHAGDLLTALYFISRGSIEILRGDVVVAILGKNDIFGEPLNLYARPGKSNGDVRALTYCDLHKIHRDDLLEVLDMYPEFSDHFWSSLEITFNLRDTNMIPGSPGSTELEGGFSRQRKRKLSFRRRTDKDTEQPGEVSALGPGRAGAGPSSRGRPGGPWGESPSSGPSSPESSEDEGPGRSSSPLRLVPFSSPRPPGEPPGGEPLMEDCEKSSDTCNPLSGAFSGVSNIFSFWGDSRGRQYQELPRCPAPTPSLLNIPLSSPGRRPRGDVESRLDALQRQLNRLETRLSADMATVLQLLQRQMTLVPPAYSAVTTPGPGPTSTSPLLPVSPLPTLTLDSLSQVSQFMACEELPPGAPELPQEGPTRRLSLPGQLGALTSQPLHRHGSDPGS
On the technique in general: hERG is a cardiac potassium channel; its block is linked to QT prolongation.

Test [16] deals with Cytochrome P450 3A4 (Homo sapiens) (UniProt P08684). Nature of the test: Cytochrome P450 Family 3 Subfamily A Member 4 (CYP3A4) small molecule antagonists: luciferase reporter qHTS assay (AID 1671201). Also: nearly all actives have a fitted effect of over 50% in size. Also: potency is read from the fitted curve at half-maximal effect. In a few lines:
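Recombinant human CYP3A4 converts a proluciferin substrate to luciferin over 1 h at room temperature after NADPH regeneration solution is added (compound preincubated 10 min); detection reagent stops reaction, luminescence read 20 min later as relative units.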

Several values for one entry are separate records, joined by “and”; a condition that tells them apart may be missing. Identical values can stand only once. Results filed as inconclusive are left out. Some compounds were tested as several samples or in several runs, with calls that do not always agree. Activity calls are given as the source filed them. Unless noted, calls follow the shape of the dose curve; as a rule, active = well fitted curve in the direction sought with a large enough effect in the repeat runs; inconclusive = weak or mixed curves; inactive = no such curve, though single readings can be large; an effect the other way counts as inactive or inconclusive.

Cytochrome P450 3A4 (Homo sapiens), sequence (P08684 whole entry, looked up): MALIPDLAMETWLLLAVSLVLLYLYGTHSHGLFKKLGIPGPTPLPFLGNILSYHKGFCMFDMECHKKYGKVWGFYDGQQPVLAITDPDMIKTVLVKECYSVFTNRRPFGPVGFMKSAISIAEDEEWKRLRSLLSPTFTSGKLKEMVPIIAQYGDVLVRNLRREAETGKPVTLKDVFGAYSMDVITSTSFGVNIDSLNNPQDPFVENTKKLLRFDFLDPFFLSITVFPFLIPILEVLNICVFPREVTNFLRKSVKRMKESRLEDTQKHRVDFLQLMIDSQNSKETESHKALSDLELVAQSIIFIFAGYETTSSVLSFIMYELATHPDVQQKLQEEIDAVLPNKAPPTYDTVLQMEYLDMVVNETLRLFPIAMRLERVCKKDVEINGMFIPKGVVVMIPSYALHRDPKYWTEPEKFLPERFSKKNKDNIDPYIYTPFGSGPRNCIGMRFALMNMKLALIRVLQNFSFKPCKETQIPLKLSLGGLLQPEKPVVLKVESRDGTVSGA
Acetylcholinesterase (Homo sapiens), sequence (P22303 whole entry, looked up): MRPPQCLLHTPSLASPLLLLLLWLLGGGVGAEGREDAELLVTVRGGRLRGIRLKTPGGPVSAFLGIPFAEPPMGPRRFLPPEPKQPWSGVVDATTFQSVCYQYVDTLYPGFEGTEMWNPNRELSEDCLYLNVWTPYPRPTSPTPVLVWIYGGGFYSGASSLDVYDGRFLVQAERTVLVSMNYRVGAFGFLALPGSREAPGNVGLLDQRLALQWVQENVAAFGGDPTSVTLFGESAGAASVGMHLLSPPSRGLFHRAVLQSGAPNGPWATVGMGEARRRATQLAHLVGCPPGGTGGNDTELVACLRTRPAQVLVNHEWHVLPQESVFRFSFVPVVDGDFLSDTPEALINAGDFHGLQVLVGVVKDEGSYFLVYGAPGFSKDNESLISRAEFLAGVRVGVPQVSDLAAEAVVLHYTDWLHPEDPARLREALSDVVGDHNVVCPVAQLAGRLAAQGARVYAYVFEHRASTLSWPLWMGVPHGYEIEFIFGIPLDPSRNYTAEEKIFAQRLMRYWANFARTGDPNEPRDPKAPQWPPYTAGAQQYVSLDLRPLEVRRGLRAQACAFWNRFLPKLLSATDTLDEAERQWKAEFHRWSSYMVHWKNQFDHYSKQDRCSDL
Nuclear receptor subfamily 1 group I member 2 (Homo sapiens), sequence (O75469 whole entry, looked up): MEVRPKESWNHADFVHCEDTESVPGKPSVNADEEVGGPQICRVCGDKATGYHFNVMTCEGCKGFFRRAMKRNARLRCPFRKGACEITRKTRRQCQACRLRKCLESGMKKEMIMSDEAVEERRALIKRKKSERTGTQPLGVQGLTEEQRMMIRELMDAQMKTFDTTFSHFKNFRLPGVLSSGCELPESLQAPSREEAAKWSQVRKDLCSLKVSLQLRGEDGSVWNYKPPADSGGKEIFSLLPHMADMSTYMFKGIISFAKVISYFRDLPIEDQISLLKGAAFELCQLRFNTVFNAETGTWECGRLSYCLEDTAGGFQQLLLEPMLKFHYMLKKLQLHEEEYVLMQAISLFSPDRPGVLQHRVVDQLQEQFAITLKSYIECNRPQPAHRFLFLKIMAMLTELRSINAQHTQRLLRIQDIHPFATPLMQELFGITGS
Cytochrome P450 1A2 (Homo sapiens), sequence (P05177 whole entry, looked up): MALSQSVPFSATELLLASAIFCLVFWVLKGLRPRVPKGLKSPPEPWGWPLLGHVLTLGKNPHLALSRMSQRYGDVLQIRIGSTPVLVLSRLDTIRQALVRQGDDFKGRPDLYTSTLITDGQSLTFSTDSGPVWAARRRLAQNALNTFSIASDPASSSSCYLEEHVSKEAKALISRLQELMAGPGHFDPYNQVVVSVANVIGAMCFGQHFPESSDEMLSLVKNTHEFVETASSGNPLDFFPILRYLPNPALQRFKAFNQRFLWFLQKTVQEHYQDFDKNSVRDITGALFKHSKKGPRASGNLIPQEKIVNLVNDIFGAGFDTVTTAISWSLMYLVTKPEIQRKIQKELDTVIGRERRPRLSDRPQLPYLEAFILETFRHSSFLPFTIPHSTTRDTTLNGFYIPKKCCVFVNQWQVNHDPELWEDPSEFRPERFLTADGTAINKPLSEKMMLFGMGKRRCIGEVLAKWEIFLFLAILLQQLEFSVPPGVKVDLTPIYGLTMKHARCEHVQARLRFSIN
Cytochrome P450 2C9 (Homo sapiens), sequence (P11712 whole entry, looked up): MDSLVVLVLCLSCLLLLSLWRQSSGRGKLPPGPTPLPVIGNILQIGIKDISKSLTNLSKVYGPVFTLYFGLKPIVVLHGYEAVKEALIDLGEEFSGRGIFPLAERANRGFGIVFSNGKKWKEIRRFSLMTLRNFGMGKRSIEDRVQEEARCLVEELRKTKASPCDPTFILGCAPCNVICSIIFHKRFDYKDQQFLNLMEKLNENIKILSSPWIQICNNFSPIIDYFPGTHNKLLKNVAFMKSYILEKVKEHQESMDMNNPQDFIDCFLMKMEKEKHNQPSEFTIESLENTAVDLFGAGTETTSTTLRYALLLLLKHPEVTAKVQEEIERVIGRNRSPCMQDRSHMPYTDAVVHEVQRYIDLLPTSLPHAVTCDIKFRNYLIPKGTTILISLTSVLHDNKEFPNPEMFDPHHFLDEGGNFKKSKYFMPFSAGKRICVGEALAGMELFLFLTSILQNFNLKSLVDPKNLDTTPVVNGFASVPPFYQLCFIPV

Take `ClCc1ccccn1`: the Potency entry in [1], in test [2], in test [3], in test [4], in test [5] and in test [6] was “inactive” throughout. In addition, the Potency result in [7], in test [8], in test [9], in test [10], in test [13] and in test [14] was “inactive” in each case. Besides, the Potency result in test [15] and in [16] was “inactive” each time. The Potency was 39.2 µM (active) in [11]; 78.1 µM (active) and inactive in test [12].

`CCC[CH2][Sn]([Cl])([CH2]CCC)[CH2]CCC`: the Potency is 562 nM (active) and 433 nM (active) in test [1]; 1.73 µM (active) and 2.73 µM (active) in [2]; 194 nM (active) and 344 nM (active) in test [3]; 274 nM (active) and 545 nM (active) in test [4]; 1.94 µM (active) and 4.33 µM (active) in test [5]; 487 nM (active) and inactive in test [6]. For the same compound, the Potency in test [11] was 634 nM (active) and 2 µM (active); in test [12] it was 2.01 µM (active) and 2.24 µM (active); in test [13] it was 14.2 µM (active) and 15.9 µM (active); in [14], 40 µM (active); in test [15], 12.3 µM (active) and 6.92 µM (active); in [16], 15.9 µM (active) and 20 µM (active). For the same compound, the Potency result in test [7], in test [8], in test [9] and in [10] was “inactive” in each case.

For `CN(C)P(=O)(N(C)C)N(C)C`, the Potency entry in test [1], in test [2], in [3], in test [4], in test [5] and in test [6] was “inactive” throughout. Also, the Potency entry in [7], in [8], in test [9], in test [10], in test [11] and in test [12] was “inactive” each time. The Potency entry in [13], in test [14], in test [15] and in test [16] was “inactive” each time.

Turning to `CCC/C=N/O`, the Potency entry in test [1], in test [2], in test [3], in test [4], in test [5] and in test [6] was “inactive” in each case. Further, the Potency entry in test [7], in test [10], in test [11], in test [12], in test [13] and in [14] was “inactive” each time. The Potency result in [15] and in test [16] was “inactive” in each case. The Potency was 34.2 µM (active) and inactive in [8]; 8.6 µM (active) and inactive in test [9].

`CC(C)(O)C#N`: the Potency entry in test [1], in test [2], in test [3], in [4], in test [5] and in [6] was “inactive” throughout. Further, the Potency result in test [7], in test [8], in test [9], in test [10], in test [11] and in [15] was “inactive” throughout. In test [16], the Potency result was “inactive”. Moreover, the Potency in [12] was 75.3 µM (active) and 39.9 µM (active); in test [13], 42.4 µM (active); in test [14] it was “inactive and 39.9 µM (active)”.

`CC1CC(=O)O1` (stereo unspecified): the Potency entry in test [1], in test [2], in test [3], in [4], in test [5] and in test [6] was “inactive” each time. The Potency entry in test [7], in test [8], in test [9], in [10], in test [11] and in test [12] was “inactive” each time. For the same compound, the Potency result in [13], in [14], in test [15] and in test [16] was “inactive” in each case.

For the origin of these results see PubChem BioAssay (Tox21).
